Assay [1] concerns the target guinea pig Sigma Receptor, Non-selective Binding, SIGMAR1 (gene 100135589) (UniProt Q60492). The assay can be described thus: NVS_OR_gSIGMA_NonSelective: NovaScreen (NVS) Nuclear Receptor Binding Assay for guinea pig Sigma Receptor, Non-selective Binding (AID 2283367). In short, it runs like this:
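Guinea pig brain membranes, cell-free radioligand binding; read 1 h after dosing by filter-based scintillation counting. Loss of signal vs DMSO baseline taken as displacement. Primary screen single concentration 25 uM in duplicate; actives retested in concentration series.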

The target of assay [2] is human Serotonin Transporter (SERT), SLC6A4 (gene 6532) (UniProt P31645). The assay can be described thus: NVS_TR_hSERT: NovaScreen (NVS) Transporter Assay for human Serotonin Transporter (SERT) (AID 2283372). In short, it runs like this: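 Radioligand binding to native SERT in human platelet membranes, read by filter-based scintillation counting 1 h after dosing. Primary screen in duplicate at 25 uM; actives followed up in concentration series; loss of signal versus DMSO baseline.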

Assay [3] concerns rat Norepinephrine Transporter (NET), gene 83511. The assay is described as follows: NVS_TR_rNET: NovaScreen (NVS) Transporter Assay for rat Norepinephrine Transporter (NET) (AID 2283373). In short, it runs like this:
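Rat forebrain membranes; radioligand binding measured by filter-based scintillation counting 1 hour after dosing. Loss of specific binding versus DMSO baseline scored; primary screen in duplicate at 25 uM, actives followed up in concentration series.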

Assay [4] has as its target rat Serotonin Transporter (SERT), Slc6a4 (gene 25553) (UniProt P31652). The assay is described as follows: NVS_TR_rSERT: NovaScreen (NVS) Transporter Assay for rat Serotonin Transporter (SERT) (AID 2283375). The gist of the method: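 Filtration-based radiodetection quantified loss of specific radioligand binding in rat forebrain membranes after 1 hour of chemical exposure, relative to DMSO. Chemicals were first tested in duplicate at 25 uM.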

In assay [5] the target is Norway rat Vesicular Monoamine Transporter (VMAT2), neurotransmitter transporter, Slc18a2 (gene 25549) (UniProt Q01827). The assay can be described thus: NVS_TR_rVMAT2: NovaScreen (NVS) Transporter Assay for Norway rat Vesicular Monoamine Transporter (VMAT2), neurotransmitter transporter (AID 2283376).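 Further: actives lower the bound radioligand signal below the DMSO level.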 The gist of the method:
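Rat forebrain tissue preparation used in a cell-free radioligand binding format; displacement read by filter-based scintillation counting 1 hour after dosing. Primary screen in duplicate at 25 uM, actives then run in concentration series; loss of signal versus DMSO baseline.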

Assay [6] addresses Retinoic acid receptor RXR-alpha (Homo sapiens) (UniProt P19793). The assay is described as follows: OT_NURR1_NURR1RXRa_0480: Odyssey Thera (OT) 8-hour HEK293T Protein Complementation Assay for Nurr1/retinoid X receptor (RXR) (AID 2283385). The gist of the method: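 Compounds are applied to HEK293T cells carrying Nurr1 and RXRα linked to reporter fragments. After 8 h, fluorescence intensity reports heterodimer formation, with DMSO as baseline.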

Assay [7] deals with Peroxisome proliferator-activated receptor gamma (Homo sapiens) (UniProt P37231). The assay is described as follows: NVS_NR_hPPARg: NovaScreen (NVS) Nuclear Receptor Binding Assay for human Peroxisome Proliferator-activated Receptor gamma (PPARg) (AID 2283370). In short, it runs like this: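 Chemicals were tested first in duplicate at 25 uM, then in concentration series if active. Binding to cell-free PPARg protein was measured by fluorescence polarization after 2 h, with loss of signal scored against DMSO.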

For assay [8], the target named is Agonist Androgen Response Element (ARE), AR (gene 367) (UniProt P10275). The assay is described as follows: OT_AR_ARELUC_AG_1440: Odyssey Thera (OT) 24-hour CHO-K1 Luciferase Assay for Agonist Androgen Response Element (ARE) (AID 2283379). The gist of the method:
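Seed CHO-K1 cells; dose compounds for 24 h; add D-luciferin plus ATP in PBS; read luminescence. Signal increase relative to vehicle defines agonist activity, with at least 3 replicate wells per sample.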

For assay [9], the target named is Estrogen receptor beta (Homo sapiens) (UniProt Q92731). The assay is described as follows: OT_ER_ERbERb_1440: Odyssey Thera (OT) 24-hour HEK293T Protein-Complementation Assay for Estrogen Receptor-beta/-beta Homodimer (AID 2283380).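 Further: fluorescence gain from ER beta LBD homodimer complementation read by laser scanning cytometry; scored as signal increase over DMSO baseline for both agonists and antagonists.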 In short, it runs like this:
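HEK293T cells stably expressing human ER-beta LBD (aa 310-547) PCA homodimer pair, dosed 24 h; formaldehyde-fixed, Draq5-stained. Readout: increase in nuclear (agonist) or nuclear plus cytoplasmic (antagonist) fluorescence intensity versus DMSO, gain-of-signal fitting.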

The target of assay [10] is Estrogen receptor (Homo sapiens) (UniProt P03372). The assay is described as follows: OT_ERa_GFPERaERE_0480: Odyssey Thera (OT) 8-hour HeLa Transcription Induction Assay for Estrogen Receptor (AID 2283381; active means hit-call score of the fitted dose curve at least 0.9, where 1 is the maximum; inactive means score below 0.9). The gist of the method:
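Cells (HeLa) receive compound; after 8 h, reporter fluorescence is imaged and quantified by high-content analysis. Gain-of-signal relative to DMSO gives the endpoint.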

For assay [11] the target is unchanged. The assay can be described thus: OT_ERa_GFPERaERE_0120: Odyssey Thera (OT) 2-hour HeLa Transcription Induction Assay for Estrogen Receptor (AID 2283382). The gist of the method: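 Measures ESR1 pathway reporter gain-of-signal in HeLa cells after a 2-hour treatment, detected as fluorescent protein induction by microscopy, DMSO as baseline.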
The target of assay [12] is rat Androgen Receptor (AR), Ar (gene 24208) (UniProt P15207). The assay can be described thus: NVS_NR_rAR: NovaScreen (NVS) Nuclear Receptor Binding Assay for rat Androgen Receptor (AR) (AID 2283366). The gist of the method:
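Cell-free radioligand binding on extracts of prostate from testosterone-pretreated rats, read by filter-based scintillation counting 18 h after dosing. Loss of bound signal fitted positively versus DMSO; primary screen in duplicate at 25 uM, actives followed up in concentration series.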

In assay [13] the target is Bile acid receptor (Homo sapiens) (UniProt Q96RI1). The assay is described as follows: OT_FXR_FXRSRC1_0480: Odyssey Thera (OT) 8-hour HEK293T Protein-Complementation Assay for Farnesoid X receptor/SRC-1 Co-activator (AID 2283383). In short, it runs like this: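 Co-activator recruitment to FXR was measured in living HEK293T cells, where interaction of the two fused partners restored an active fluorescent reporter. Signal gain after 8 h treatment was referenced to DMSO.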

Assay [14] shares this target. The assay can be described thus: OT_FXR_FXRSRC1_1440: Odyssey Thera (OT) 24-hour HEK293T Protein-Complementation Assay for Farnesoid X receptor/SRC-1 Co-activator (AID 2283384). In short, it runs like this:
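Cell-based binding reporter: interaction of FXR with SRC-1 brings reporter fragments together, giving a fluorescence signal read 24 h after dosing of HEK293T cells.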

Assay [15] relates to guinea pig Dopamine Transporter (DAT), gene 100714898. The assay is described as follows: NVS_TR_gDAT: NovaScreen (NVS) Transporter Assay for guinea pig Dopamine Transporter (DAT) (AID 2283369).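 Further: active compounds lower bound radioligand signal relative to DMSO.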 In short, it runs like this: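 Scintillation counts of filter-retained radioligand report binding to guinea pig striatal membranes after 2 h. Activity scored as signal loss relative to DMSO, first at 25 uM in duplicate, then in concentration series to 50 uM.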

For assay [16], the target named is human Dopamine Transporter (DAT), SLC6A3 (gene 6531) (UniProt Q01959). The assay is described as follows: NVS_TR_hDAT: NovaScreen (NVS) Transporter Assay for human Dopamine Transporter (DAT) (AID 2283374).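 Further: activity means loss of bound radioligand signal relative to DMSO.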 The gist of the method: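 Cell-free radioligand binding to extracted human DAT protein, read 1 h after dosing by filter-based scintillation counting. Loss of specific binding scored against DMSO baseline; primary screen in duplicate at 25 uM, actives then run in concentration series.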

Assay [17] addresses human Norepinephrine Transporter (NET), SLC6A2 (gene 6530) (UniProt P23975). The assay is described as follows: NVS_TR_hNET: NovaScreen (NVS) Transporter Assay for human Norepinephrine Transporter (NET) (AID 2283377).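 Further: cell-free membrane protein extracted from CHO cells expressing human NET.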 The gist of the method:
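Radioligand binding to human NET in cell-free CHO-derived protein preparations, read by filter-based scintillation counting 1 hour after dosing. Loss of signal versus DMSO baseline indicated displacement; primary screening in duplicate at 25 uM, actives then titrated.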

Inconclusive results are not listed. The source made the active and inactive calls. How the source made its calls, unless noted: active means hit-call score of the fitted dose curve at least 0.9, where 1 is the maximum; inconclusive means response in the unintended direction; inactive means score below 0.9.

Sequence of Agonist Androgen Response Element (ARE), AR (gene 367) (P10275 whole entry, looked up): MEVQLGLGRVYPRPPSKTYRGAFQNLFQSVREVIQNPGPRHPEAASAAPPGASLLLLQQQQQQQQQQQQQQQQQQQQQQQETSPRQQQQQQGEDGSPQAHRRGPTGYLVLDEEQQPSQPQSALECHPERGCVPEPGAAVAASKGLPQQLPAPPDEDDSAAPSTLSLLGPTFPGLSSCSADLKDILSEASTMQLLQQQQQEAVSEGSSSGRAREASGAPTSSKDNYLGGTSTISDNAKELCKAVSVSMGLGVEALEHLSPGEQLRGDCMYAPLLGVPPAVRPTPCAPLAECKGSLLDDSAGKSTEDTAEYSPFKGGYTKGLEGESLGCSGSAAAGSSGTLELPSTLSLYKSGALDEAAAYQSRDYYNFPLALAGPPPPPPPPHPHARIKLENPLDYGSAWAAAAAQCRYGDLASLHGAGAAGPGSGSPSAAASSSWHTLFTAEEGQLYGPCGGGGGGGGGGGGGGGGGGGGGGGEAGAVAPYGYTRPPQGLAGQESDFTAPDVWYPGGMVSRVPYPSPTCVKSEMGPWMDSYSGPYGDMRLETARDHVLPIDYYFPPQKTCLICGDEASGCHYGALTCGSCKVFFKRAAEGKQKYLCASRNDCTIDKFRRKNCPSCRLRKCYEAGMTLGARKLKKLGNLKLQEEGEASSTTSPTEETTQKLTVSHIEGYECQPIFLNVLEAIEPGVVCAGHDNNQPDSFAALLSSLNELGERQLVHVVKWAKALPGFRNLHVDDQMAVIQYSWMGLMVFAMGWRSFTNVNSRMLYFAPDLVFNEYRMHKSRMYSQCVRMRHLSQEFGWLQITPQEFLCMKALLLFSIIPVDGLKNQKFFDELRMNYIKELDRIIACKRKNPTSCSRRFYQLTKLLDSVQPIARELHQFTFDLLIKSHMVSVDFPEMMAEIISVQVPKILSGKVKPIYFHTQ
Sequence of Estrogen receptor beta (Homo sapiens) (Q92731 whole entry, looked up, the tested form may be a part): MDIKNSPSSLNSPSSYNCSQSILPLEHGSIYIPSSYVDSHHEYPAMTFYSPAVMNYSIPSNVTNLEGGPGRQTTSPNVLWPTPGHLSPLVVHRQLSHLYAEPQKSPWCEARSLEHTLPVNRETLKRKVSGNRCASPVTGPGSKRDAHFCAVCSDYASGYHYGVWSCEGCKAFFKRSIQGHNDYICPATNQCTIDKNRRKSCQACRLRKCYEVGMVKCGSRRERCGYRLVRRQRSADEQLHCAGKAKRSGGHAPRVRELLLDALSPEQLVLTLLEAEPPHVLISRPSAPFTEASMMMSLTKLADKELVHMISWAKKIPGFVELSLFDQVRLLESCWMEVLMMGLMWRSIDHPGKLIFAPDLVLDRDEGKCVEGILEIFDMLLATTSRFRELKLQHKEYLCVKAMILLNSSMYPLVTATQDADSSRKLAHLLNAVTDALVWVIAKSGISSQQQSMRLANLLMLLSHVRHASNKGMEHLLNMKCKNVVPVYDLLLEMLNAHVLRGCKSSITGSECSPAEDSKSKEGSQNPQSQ
Sequence of Peroxisome proliferator-activated receptor gamma (Homo sapiens) (P37231 whole entry, looked up): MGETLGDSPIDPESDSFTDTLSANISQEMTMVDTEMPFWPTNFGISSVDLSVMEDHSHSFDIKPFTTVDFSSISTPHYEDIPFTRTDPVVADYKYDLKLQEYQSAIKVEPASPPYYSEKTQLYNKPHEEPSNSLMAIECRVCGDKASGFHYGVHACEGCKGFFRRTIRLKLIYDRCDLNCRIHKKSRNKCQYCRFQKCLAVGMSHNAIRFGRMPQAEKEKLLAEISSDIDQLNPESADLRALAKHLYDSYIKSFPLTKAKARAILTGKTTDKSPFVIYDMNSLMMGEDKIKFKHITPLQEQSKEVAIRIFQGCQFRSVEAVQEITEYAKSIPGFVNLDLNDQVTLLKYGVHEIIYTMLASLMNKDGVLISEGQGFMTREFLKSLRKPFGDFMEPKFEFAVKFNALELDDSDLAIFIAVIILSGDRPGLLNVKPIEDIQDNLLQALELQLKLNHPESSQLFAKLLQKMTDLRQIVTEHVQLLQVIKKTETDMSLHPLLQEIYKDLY
Sequence of Bile acid receptor (Homo sapiens) (Q96RI1 whole entry, looked up, the tested form may be a part): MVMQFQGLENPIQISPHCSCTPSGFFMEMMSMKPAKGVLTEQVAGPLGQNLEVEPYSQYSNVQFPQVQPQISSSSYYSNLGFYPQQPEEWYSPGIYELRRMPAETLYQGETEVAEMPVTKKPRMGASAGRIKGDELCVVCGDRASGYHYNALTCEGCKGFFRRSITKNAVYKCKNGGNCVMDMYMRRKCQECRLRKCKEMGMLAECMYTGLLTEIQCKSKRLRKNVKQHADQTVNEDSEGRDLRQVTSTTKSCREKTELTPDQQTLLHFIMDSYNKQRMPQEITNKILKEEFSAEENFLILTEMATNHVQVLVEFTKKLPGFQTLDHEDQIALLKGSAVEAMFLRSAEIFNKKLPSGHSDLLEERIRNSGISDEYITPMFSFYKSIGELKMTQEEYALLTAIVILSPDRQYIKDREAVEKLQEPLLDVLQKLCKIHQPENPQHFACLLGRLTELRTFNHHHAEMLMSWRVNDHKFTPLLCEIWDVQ
Sequence of Estrogen receptor (Homo sapiens) (P03372 whole entry, looked up): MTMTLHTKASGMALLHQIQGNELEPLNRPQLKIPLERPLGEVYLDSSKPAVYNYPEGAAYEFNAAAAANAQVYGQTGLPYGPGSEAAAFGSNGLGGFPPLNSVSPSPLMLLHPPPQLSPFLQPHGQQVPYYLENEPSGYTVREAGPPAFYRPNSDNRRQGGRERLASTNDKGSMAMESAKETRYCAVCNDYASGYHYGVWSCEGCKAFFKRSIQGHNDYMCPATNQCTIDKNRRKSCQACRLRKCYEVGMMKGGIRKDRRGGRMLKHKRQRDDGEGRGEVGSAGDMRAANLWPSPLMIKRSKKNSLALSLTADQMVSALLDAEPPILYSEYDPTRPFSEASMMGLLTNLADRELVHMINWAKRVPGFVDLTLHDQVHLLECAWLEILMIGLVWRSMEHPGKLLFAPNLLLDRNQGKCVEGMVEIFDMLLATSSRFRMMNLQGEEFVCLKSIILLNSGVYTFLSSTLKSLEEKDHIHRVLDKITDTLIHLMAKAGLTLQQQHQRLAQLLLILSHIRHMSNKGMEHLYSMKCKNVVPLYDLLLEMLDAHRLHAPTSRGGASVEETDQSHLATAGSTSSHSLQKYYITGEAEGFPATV
Sequence of Norway rat Vesicular Monoamine Transporter (VMAT2), neurotransmitter transporter, Slc18a2 (gene 25549) (Q01827 whole entry, looked up): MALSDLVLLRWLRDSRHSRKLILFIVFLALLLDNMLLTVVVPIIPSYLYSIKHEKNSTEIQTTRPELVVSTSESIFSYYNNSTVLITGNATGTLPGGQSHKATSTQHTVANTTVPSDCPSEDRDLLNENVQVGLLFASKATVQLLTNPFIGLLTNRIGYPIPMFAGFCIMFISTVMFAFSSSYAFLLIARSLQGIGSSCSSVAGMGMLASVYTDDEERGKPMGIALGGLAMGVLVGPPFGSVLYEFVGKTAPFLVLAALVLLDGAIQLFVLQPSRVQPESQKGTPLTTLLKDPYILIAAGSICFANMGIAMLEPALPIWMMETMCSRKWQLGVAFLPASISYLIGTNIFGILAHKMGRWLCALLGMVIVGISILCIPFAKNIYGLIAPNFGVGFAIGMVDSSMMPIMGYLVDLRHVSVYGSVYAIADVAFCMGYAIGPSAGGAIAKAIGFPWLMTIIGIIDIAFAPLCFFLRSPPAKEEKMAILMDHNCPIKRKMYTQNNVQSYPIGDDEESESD
Sequence of Retinoic acid receptor RXR-alpha (Homo sapiens) (P19793 whole entry, looked up, the tested form may be a part): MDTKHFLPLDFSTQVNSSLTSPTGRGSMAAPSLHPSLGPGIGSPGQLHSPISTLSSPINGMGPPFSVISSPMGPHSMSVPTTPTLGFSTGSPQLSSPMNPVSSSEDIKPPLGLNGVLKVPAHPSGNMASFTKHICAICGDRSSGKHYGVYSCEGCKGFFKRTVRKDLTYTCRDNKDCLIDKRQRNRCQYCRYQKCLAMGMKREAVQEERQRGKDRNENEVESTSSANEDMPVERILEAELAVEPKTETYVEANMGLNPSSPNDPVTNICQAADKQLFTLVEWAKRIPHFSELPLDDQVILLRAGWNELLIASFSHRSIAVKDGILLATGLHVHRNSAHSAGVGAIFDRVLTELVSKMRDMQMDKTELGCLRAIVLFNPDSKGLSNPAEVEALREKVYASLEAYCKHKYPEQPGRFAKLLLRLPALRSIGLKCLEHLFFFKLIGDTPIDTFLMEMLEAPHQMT
Sequence of guinea pig Sigma Receptor, Non-selective Binding, SIGMAR1 (gene 100135589) (Q60492 whole entry, looked up): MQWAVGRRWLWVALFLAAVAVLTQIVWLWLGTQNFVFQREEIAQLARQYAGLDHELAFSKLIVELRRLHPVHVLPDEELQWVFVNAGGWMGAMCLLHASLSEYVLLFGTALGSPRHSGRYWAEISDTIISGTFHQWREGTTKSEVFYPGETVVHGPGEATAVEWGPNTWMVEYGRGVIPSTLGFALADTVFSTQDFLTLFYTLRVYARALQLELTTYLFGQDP
Sequence of human Serotonin Transporter (SERT), SLC6A4 (gene 6532) (P31645 whole entry, looked up): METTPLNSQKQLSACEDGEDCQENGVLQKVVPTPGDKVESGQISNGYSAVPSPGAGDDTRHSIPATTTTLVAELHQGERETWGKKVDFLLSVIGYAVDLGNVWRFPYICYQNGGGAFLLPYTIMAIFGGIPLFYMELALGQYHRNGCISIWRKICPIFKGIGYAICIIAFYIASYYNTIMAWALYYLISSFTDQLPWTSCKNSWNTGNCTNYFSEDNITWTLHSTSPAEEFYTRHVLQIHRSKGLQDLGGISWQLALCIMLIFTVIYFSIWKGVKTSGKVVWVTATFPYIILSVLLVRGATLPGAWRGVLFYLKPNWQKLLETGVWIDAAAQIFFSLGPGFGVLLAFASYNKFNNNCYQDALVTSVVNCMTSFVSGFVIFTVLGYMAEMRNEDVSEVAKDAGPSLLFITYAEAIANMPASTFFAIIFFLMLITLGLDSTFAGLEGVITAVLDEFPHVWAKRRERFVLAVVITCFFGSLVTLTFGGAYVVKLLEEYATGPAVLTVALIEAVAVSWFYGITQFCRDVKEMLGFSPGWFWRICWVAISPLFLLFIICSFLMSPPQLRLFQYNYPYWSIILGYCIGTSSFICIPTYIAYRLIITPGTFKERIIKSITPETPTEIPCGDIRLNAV

Consider `C[C@]12CCC(=O)C[C@@H]1CC[C@@H]1[C@@H]2CC[C@]2(C)[C@@H](O)CC[C@@H]12`, for which the concentration at half-maximal activity (AC50) in assay [1] is 5.71 µM (active).

Regarding `CCN1CCC2(CC1)COc1cc3c(cc12)N(C(=O)c1ccc(-c2ccc(-c4nnc(C)o4)cc2C)cc1)CC3`, the AC50 in [1] was 3.01 µM (active); in assay [4], 7.6 µM (active). In addition, the molecule was classed as inactive in [2] and in [3].

As for `C=C(C)C(=O)[O][Sn]([CH2]CCC)([CH2]CCC)[CH2]CCC`, the AC50 in assay [2] is 8.9 µM (active); in assay [3], 25 µM (active); in assay [4], 4.15 µM (active); in [5] it was 4.76 µM (active).

`CC(C)(C)CC(C)(C)c1ccc(O)cc1`: the molecule was called inactive in assay [5].

Consider `C[C@]12CC[C@H](O)CC1=CC[C@@H]1[C@@H]2CC[C@]2(C)C(=O)CC[C@@H]12`, for which, in [6], the result was inactive.

Regarding `CC1(C)CCC(Cc2ccc(Cl)cc2)C1(O)Cn1cncn1` (configuration not stated), in [6], the molecule was called inactive.

Take `CC(C)(c1ccc(OCC2CO2)cc1)c1ccc(OCC2CO2)cc1` (configuration not stated): the molecule was called inactive in assay [7], in assay [8], in assay [9], in assay [10], in [11] and in assay [6].

With `CC(=[OH+])/C=C(/C)[O-].CC(=[OH+])/C=C(/C)[O-].CC(=[OH+])/C=C(/C)[O-].[Fe]`, the call in assay [5] was inactive.

As for `O=[N+]([O-])c1ccc(O)c([N+](=O)[O-])c1`, the outcome in [12], in assay [7], in assay [8], in [9], in [10] and in assay [11] was inactive. For the same molecule, the molecule was classed as inactive in assay [6].

Take `O=C(O)C(F)(F)C(F)(F)C(F)(F)C(F)(F)C(F)(F)C(F)(F)F`: the result in assay [7], in [9], in [13] and in assay [14] was inactive.

Regarding `CCCCCCCCC(=O)NCc1ccc(O)c(OC)c1`, the molecule was called inactive in [5].

On to `O=C(OC1CCCCC1)c1ccccc1C(=O)OC1CCCCC1`, for which the molecule was called inactive in assay [7], in assay [10] and in [11]. Also, the values for the AC50 in assay [13], in assay [14] and in assay [6] were 40.1 µM (active), 61.8 µM (active) and 44.6 µM (active), respectively.

Turning to `CCC(C)(C)c1ccc(O)c(C(C)(C)CC)c1`, the molecule was classed as inactive in assay [7], in [9], in assay [10] and in assay [11].

For the molecule `O=C1C(Cl)=C(Cl)C(=O)c2ccccc21`, the molecule was called inactive in [7], in assay [9], in assay [10] and in [11]. In addition, in assay [6], the AC50 was 11.4 µM (active).

In the case of `CCOC(=O)/C=C(C)/C=C/C[C@@H](C)CCCC(C)C`, the AC50 in [1] is 11 µM (active).

Consider `Nc1ccc(Cl)cc1C(=O)c1ccccc1`, for which the AC50 in assay [15] was 6.19 µM (active); in assay [16] it was 1.73 µM (active); in [17] it was 12 µM (active).

For `ClC1(Cl)C2(Cl)C3(Cl)C4(Cl)C(Cl)(Cl)C5(Cl)C3(Cl)C1(Cl)C5(Cl)C24Cl` (configuration not stated), the call in assay [7], in assay [8], in assay [10], in assay [11], in assay [13] and in [14] was inactive.

In the case of `COC(=O)c1sccc1S(=O)(=O)NC(=O)Nc1nc(C)nc(OC)n1`, the call in assay [7], in assay [9], in assay [10] and in assay [11] was inactive.

With `NC(=S)Nc1ccccc1`, the AC50 in [1] is 33 µM (active); in assay [17], 15.4 µM (active).

These data come from PubChem BioAssay (EPA / NIEHS).
